# This is a sample that favours compounds with a hit; in the whole collection about 21% have one here.
# Pf growth 96h: Primary qHTS for delayed death inhibitors of the malarial parasite plastid, 96 hour incubation; P. falciparum luciferase reporter growth, 96 h; Potency, µM (titrated, usually from 28.7 µM), without a hit: top-dose activity change, negative = inhibition, hits mostly inhibitors; 6.9% of 320,000 active; AID 504834, 2011; note: potency is the fitted concentration of half-maximal effect; % is set by controls: 0 for no effect and ±100 for the full control effect
#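 Delayed-death screen, second-generation endpoint: infected erythrocytes, 2% hematocrit, 0.05% parasitemia final; 96 hours at 37 C, 5% CO2; luciferase detection reagent; luminescence decrease equals reduced growth.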
# Shiga inhibitor: A qHTS for Small Molecule Inhibitors of Shiga Toxin | Vero cells, Shiga toxin protein synthesis inhibition reporter | inhibition, % at 38.7 µM | 9.2% of 290,000 active | AID 2315, 2010; in the data active = inhibition mostly above about 28%, no sharp cut-off; inactive = mostly below about 43%; note: 0% is about no effect
# CHX counter: Cycloheximide Counterscreen for Small Molecule Inhibitors of Shiga Toxin; max response, %; 12% of 300,000 active; cell reporter, cycloheximide protein synthesis inhibition counterscreen; AID 2314, 2010; in the data active = max response mostly above about 13%, no sharp cut-off; inactive = mostly below about 14%; note: read at 38.3 µM for the half of the compounds with a filed dose; 0% is about no effect
# Pf growth 48h: Primary qHTS for delayed death inhibitors of the malarial parasite plastid, 48 hour incubation | P. falciparum luciferase growth in erythrocytes, 48 h | Potency, µM (doses to about 28.7 µM), inactives show at the top dose activity change, negative = inhibition, most hits filed as inhibitors | 5.9% of 310,000 active | AID 504832, 2011; note: potency is the fitted concentration of half-maximal effect; % is set by controls: 0 for no effect and ±100 for the full control effect
#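 Cell-based growth assay: transgenic P. falciparum expressing firefly luciferase, cultured in red cells within RPMI 1640 containing 0.5% w/v Albumax, 24 mM bicarbonate and gentamycin. A drop in luciferase activity indicates inhibition.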
# Active calls of the source: *; ? = inconclusive; / = not tested or not shown; + = active, no number. Unless noted, calls come from the whole dose curve; as a rule, active = well fitted inhibition curve with a large enough effect; inconclusive = small, poorly fitted or top-dose-only effect, or another doubt; inactive = no such curve, though single readings can be large or run the other way.
SMILES,Pf growth 96h,Shiga inhibitor,CHX counter,Pf growth 48h
CCOC(=O)C1CCCN(C(=O)c2cccc(S(=O)(=O)N(Cc3ccccc3)c3ccccc3OC)c2)C1 (stereo not drawn),?,/,/,10µM*
COc1cccc(-c2csc(N3CCN(Cc4ccccc4)CC3)n2)c1,/,32,18*,?
Cc1ccc(NC(=S)N/N=C/c2c(C)nn(-c3ccccc3)c2N2CCCC2)cc1,?,2,0,12µM*
CCOc1ccc(-c2c(C)sc3nc[nH]c(=O)c23)cc1,2%,/,1,4%
Nc1ccc(Cc2ccc(N)c(O)c2)cc1O,?,43*,23,171%
CCCSc1nnc(-c2ccccc2N)c(=O)[nH]1,/,93*,31,50%
FC(F)(F)c1cccc(NC(=S)N2CCN(c3cccc(C(F)(F)F)c3)CC2)c1,5.9µM*,32,-6,-4%
Cc1cc(OCc2ccc(C(=O)n3cccn3)o2)ccc1Cl,27%,65*,30*,16%
CC1CCCC(C)N1C(=O)COC(=O)CSc1ccc(C(N)=O)cc1[N+](=O)[O-] (stereo not drawn),14%,/,/,0%
COc1cc(OC)cc(C(=O)NCC(=O)OCC(=O)N2CC(C)CC(C)C2)c1 (stereo not drawn),8%,-2,5,38%
Cc1ccc(NC(=S)N(N)CCO)cc1,-25%,43*,22,105%
CCNC(=O)NC(=O)CN(C)c1ccccc1,52%,2,1,13%
CCn1c2ccccc2c2cc(/C=N/NC(=O)c3ccc(O)cc3)ccc21,13%,+,26*,?
Cc1ccc(/C=N/NC(=O)CC(=O)NCc2cccnc2)cc1,?,-7,-3,-8%
Cc1ccc(CNC(=O)C(Cc2ccccc2)NS(=O)(=O)c2ccc(Br)s2)cc1 (stereo not drawn),39%,0,-5,?
CC(/C=C/c1ccccc1)=N/O,54%,22,19*,39%
COc1cc(Cl)c(C)cc1NC(=O)CSc1nnc(CCC(=O)O)c(=O)[nH]1,111%,7,-2,12%
Cc1ccc[n+](C(C)C(=O)Nc2ccc([N+](=O)[O-])cc2C)c1 (stereo not drawn),29%,8,-1,3%
C=C1C(=O)O[C@@H]2C[C@@H](C)[C@H]3C=CC(=O)[C@]3(O)C[C@@H]12,?,29,14*,?
Cc1ccc2cc(CCNC(=O)C(=O)c3c(C)[nH]c4ccccc34)c(=O)[nH]c2c1,-26%,-23,-3,?
CCOC(=O)c1sc2c(c1C)C(c1cccs1)C1=C(CCCC1=O)N2 (stereo not drawn),12µM*,-5,3,?
Cc1cccc(CN2CCN(C(c3ccccc3)c3ccc(Cl)cc3)CC2)c1 (stereo not drawn),9.3µM*,16,-1,?
COc1cc(/C=C2\OC(=O)c3c(OC)cccc32)ccc1O,?,100*,79*,/
CCc1ccccc1NC(=O)CCc1c(C)nc(SC)nc1C,?,30,-2,-25%
Cc1nc2scc(-c3ccc(C(C)C)cc3)c2c(=O)n1N,-16%,-3,4,-17%
SMILES,Pf growth 96h,Shiga inhibitor,CHX counter,Pf growth 48h
COc1ccc(C(=O)Nc2ccc(Cn3ccnc3)cc2)cc1OC,10µM*,21*,13*,34%
O=C(Nc1ccccc1)C1=C[C@H](c2ccccc2)C[C@H](OCc2ccc(CO)cc2)O1,?,53*,32*,?
CC(=C/c1ccccc1)/C=N/NC(=O)CSc1nc(C)cc(C)n1,2%,-13,10,8%
O=C(NCC1CCCO1)c1cc2cc(F)ccc2[nH]1 (stereo not drawn),?,38*,27*,/
O=C(O)CCn1cc(/C=C/C(=O)c2ccc(Cl)cc2)c(-c2ccc(Br)cc2)n1,?,-15,1,-23%
Cc1ccc2nc(-c3ccc(NC(=O)CN4CCN(C(=O)c5ccco5)CC4)cc3)sc2c1,1.5µM*,136*,43*,2.3µM*
Cn1nc(NC(=O)C2CCC2C(=O)O)c2c(F)cccc21 (stereo not drawn),-3%,-6,-1,12%
Cc1cc(C)n(CCNc2nc3nonc3nc2N2CCCCC2)n1,33%,-8,-2,0%
Cc1ccc(CCN2CC(C(=O)NC3CCCCC3)CC2=O)cc1 (stereo not drawn),19%,4,30*,-3%
CC(=O)N1c2ccc(S(=O)(=O)NCCC(=O)NCCc3ccc(C)cc3)cc2CC1C (stereo not drawn),41%,-4,17,?
CCN1C(=O)[C@H]2[C@@H](c3ccc(-c4cccc(Cl)c4)cc3)N[C@@](C)(C(=O)OC)[C@H]2C1=O,?,/,/,13µM*
Cc1ccc(CN2CCN(CC(=O)N3CCc4ccccc4C3)C2=O)cc1,17µM*,-28,-2,-6%
CCN(CC(=O)Nc1ccc(OC)cc1)C(=O)Cc1ccc(OC)c(S(=O)(=O)N2CCOCC2)c1,-26%,/,/,-24%
COc1cc2c(cc1NC(=O)CCCN1C(=O)CCC1=O)oc1ccccc12,-4%,79*,36*,40%
Cc1ccc(C(=O)Nc2ccc(S(=O)(=O)N3CCCC3)cc2)cc1,20%,20,13,-28%
CN(CC(=O)Nc1ccccc1Br)C(=O)COc1ccc2ccccc2c1,11%,/,/,1%
Cc1ccc(-c2nc(C(=O)NCCCN(C)C)cc3c2[nH]c2ccccc23)cc1,9.3µM*,-3,-9,6.6µM*
Cc1cc(=O)c(C(=O)O)nn1-c1ccccc1,51%,-5,3,26%
Cc1ccc2c(CC(=O)NCc3ccco3)coc2c1C,14%,33*,23*,-9%
O=c1oc2c(CN3CCN(CCO)CC3)c(O)ccc2cc1-c1ccccn1,11%,2,-1,7%
CCSc1ccccc1C(=O)Nc1cccc(OC)c1,?,69,15*,-20%
CCOc1ccc(NC(=O)c2ccc(NC(=O)COC(=O)Cc3ccccc3)cc2)cc1,76%,50*,40*,48%
CC1CCCN(C(=O)c2nn(C)c3c2CSc2ccccc2-3)C1 (stereo not drawn),4%,31,18*,5%
CC(=O)Nc1ccc(S(=O)(=O)NC(C(=O)O)C2=CCC=CC2)cc1 (stereo not drawn),3.7µM*,12,8,28%
Cc1cccc(-c2nn(-c3ccccc3)cc2C(=O)N(C)CC(=O)Nc2ccc(N3CCOCC3)cc2)c1,11%,/,/,2%
SMILES,Pf growth 96h,Shiga inhibitor,CHX counter,Pf growth 48h
CC(=O)NC(Cc1ccccc1F)C(=O)NC1CCN(C(=O)NCc2ccccc2)CC1 (stereo not drawn),32%,-11,0,5%
O=C(O)c1c(Cl)c(Cl)c(Cl)c(Cl)c1-c1c2cc(I)c(=O)c(I)c-2oc2c(I)c(O)c(I)cc12,-26%,-9,-7,-7%
O=C(c1ccccc1)N1CCN(c2nc3ccc([N+](=O)[O-])cc3s2)CC1,-19%,10,4,-3%
O=C(Nc1ncc(Cc2ccccc2)s1)C1COc2ccccc2O1 (stereo not drawn),-7%,126*,43*,21%
CCCC1NC(C(=O)O)Cc2c1[nH]c1ccccc21 (stereo not drawn),?,-20,-3,-2%
O=C1OC(/C=C/c2ccc(Cl)cc2)=NC/1=C/c1ccco1,?,-29,24*,11%
CCN(C(=O)c1cc(Cl)ccc1OC)c1ccccc1C,-3%,-3,7,?
CSc1ccc(Cl)c(C(=O)OCC(=O)N(C)CCC#N)c1,5%,-5,-4,187%
CN(Cc1cccc2cnccc12)C(=O)CCc1nnc(CCc2ccccc2)o1,?,47*,37*,?
CC[C@H](C)[C@H](NC(=O)[C@H](Cc1ccc(O)cc1)NC(=O)[C@H](Cc1cnc[nH]1)NC(=O)[C@H](CCCNC(=N)N)NC(=O)[C@H](CC(C)C)NC(=O)[C@H](C)NC(=O)[C@@H](N)CO)C(=O)N[C@@H](CC(N)=O)C(=O)N[C@@H](CC(C)C)C(=O)N[C@H](C(=O)N[C@H](C(=O)N[C@@H](CCCNC(=N)N)C(=O)N[C@@H](CCC(N)=O)C(=O)N[C@@H](CCCNC(=N)N)C(=O)N[C@@H](Cc1ccc(O)cc1)C(N)=O)[C@@H](C)O)[C@@H](C)CC,/,-8,-3,/
COc1ccc2oc(-c3ccco3)cc(=O)c2c1,?,68*,50*,228%
CC(C)C(NC(=O)c1ccco1)C(=O)NCC(c1ccco1)N1CCCCC1 (stereo not drawn),2.1µM*,16,0,?
N#CCCN1CCN(S(=O)(=O)c2ccc(C3CCCCC3)cc2)CC1,43%,/,/,-6%
CC(OC(=O)CCOc1ccccc1)C(=O)NC1CC1 (stereo not drawn),8%,/,/,?

# High-throughput results as filed in PubChem BioAssay.
